Experimental data as given in the antibiotic and cytotoxicity screens of Wong et al. (2023).
In all, about 39,000 compounds went through this assay and about 1,500 (3.8%) were called active. The list comes from a sample in which actives are over-represented; it also holds similar structures and randomly drawn compounds.

What follows are molecules tested on HSkMC (human skeletal muscle cells) (assay: cytotoxicity call (relative viability < 0.9)). Settings: 10 µM.

| SMILES | cytotoxicity call |
| --- | --- |
| O=C([C@H]1[C@H](CO)[C@H]2Cn3c(cccc3=O)[C@H]2N1C(=O)C1CCCC1)N1CCOCC1 | inactive |
| C[C@@H]1CN([C@H](C)CO)C(=O)c2cccc(NC(=O)Nc3ccc(C(F)(F)F)cc3)c2O[C@@H]1CN(C)Cc1ccc2c(c1)OCO2 | inactive |
| C[C@@H]1CN([C@H](C)CO)C(=O)CCCn2cc(nn2)CO[C@@H]1CN(C)S(=O)(=O)c1ccc(Cl)cc1 | inactive |
| NC(=O)c1ccc2nc(-c3ccc(C4(N)CCC4)cc3)c(-c3ccccc3)n2n1 | inactive |
| COc1ccc(cc1)S(=O)(=O)N1CC[C@]2(CC1)CN([C@H](CO)c1c2c2ccc(cc2n1C)OC)C(=O)CN(C)C | active |
| COc1cc(C=CC(=O)O)cc(OC)c1OC | inactive |
| Cc1noc(C)c1NC(=O)N(C)C[C@@H]1Oc2ccc(NC(=O)Cn3cnnn3)cc2C(=O)N([C@@H](C)CO)C[C@@H]1C | inactive |
| C[C@H]1CN([C@@H](C)CO)C(=O)Cc2cc(NS(=O)(=O)c3ccccc3)ccc2O[C@@H]1CN(C)Cc1ccc(-c2ccccc2)cc1 | active |
| CCCNC(=O)N(C)C[C@@H]1Oc2cc(C#Cc3cccc(F)c3)ccc2S(=O)(=O)N([C@@H](C)CO)C[C@H]1C | inactive |
| O=C(CCCCCNC(=O)OCc1ccc(CO[C@H]2C[C@@H](c3csc4ccccc34)C=C(C(=O)N3CCN(Cc4ccccc4)CC3)O2)cc1)NO | inactive |
| CCCCC1C(=O)N(c2ccccc2)N(c2ccc(O)cc2)C1=O (configuration not stated) | inactive |
| COc1ccc(S(=O)(=O)N(C)C[C@@H]2Oc3ccc(NC(=O)CCCN(C)C)cc3CC(=O)N([C@@H](C)CO)C[C@@H]2C)cc1 | inactive |
| N#Cc1ccc(-c2cccs2)nc1 | inactive |
| Cc1ccc(-c2cnc(-c3ccc(Br)cc3)o2)cc1 | inactive |
| C[C@H](CO)N1C[C@H](C)[C@H](CN(C)S(=O)(=O)c2cn(C)cn2)Oc2ccc(NC(=O)CCCN(C)C)cc2C1=O | inactive |
| O=C(c1ccccc1O)N1CCOCC1 | inactive |
| COc1ccc(S(=O)(=O)N(C)C[C@H]2Oc3ccc(N(C)C)cc3C(=O)N([C@@H](C)CO)C[C@@H]2C)cc1 | inactive |
| CC[C@@H](C)N1C(=O)CC[C@H]1C(=O)O | inactive |
| C[C@@H]1CN([C@@H](C)CO)C(=O)Cc2cc(NC(=O)Nc3ccc(C(F)(F)F)cc3)ccc2O[C@@H]1CN(C)Cc1ccc(Oc2ccccc2)cc1 | active |
| C[C@@H]1CN([C@@H](C)CO)C(=O)c2cc(NC(=O)c3ccncc3)ccc2O[C@@H](C)CCCCO[C@H]1CN(C)C(=O)Nc1ccc2c(c1)OCO2 | inactive |
| Cc1ccc(C(=O)N(CCCN)[C@@H](c2oc3cc(Cl)ccc3c(=O)c2Cc2ccccc2)C(C)C)cc1 | active |
| C[C@H](CO)N1C[C@H](C)[C@@H](CN(C)C(=O)Nc2ccc(-c3ccccc3)cc2)OCc2ccccc2-c2ccccc2C1=O | inactive |
| C[C@@H]1CN([C@H](C)CO)C(=O)c2cc(NS(=O)(=O)c3ccc(Cl)cc3)ccc2O[C@@H](C)CCCCO[C@@H]1CN(C)C(=O)NC1CCCCC1 | inactive |

| SMILES | cytotoxicity call |
| --- | --- |
| NNC(=O)CCc1ccccc1 | inactive |
| CC(=O)CNC(=O)Cc1ccccc1 | inactive |
| CNC(=O)c1cccc(S(N)(=O)=O)c1 | inactive |
| CC=Cc1ccc2n(c1=O)C[C@@H]1[C@@H](CO)[C@H](C(=O)NCC3CC3)[C@H]2N1S(=O)(=O)c1cn(C)cn1 | inactive |
| C[C@H]1CN([C@@H](C)CO)C(=O)c2cc(NC(=O)Nc3ccccc3)ccc2O[C@@H]1CN(C)Cc1ccc(Oc2ccccc2)cc1 | inactive |
| C[C@@H]1CN([C@H](C)CO)C(=O)c2cccc(NC(=O)Nc3ccc4c(c3)OCO4)c2O[C@H]1CN(C)Cc1ccc(-c2ccccc2)cc1 | inactive |
| COc1ccc(CN(C)C[C@H]2Oc3ccc(NS(=O)(=O)c4cn(C)cn4)cc3CC(=O)N([C@H](C)CO)C[C@@H]2C)cc1 | inactive |
| C[C@@H]1CCCCO[C@H](CN(C)C(=O)Nc2ccc3c(c2)OCO3)[C@H](C)CN([C@H](C)CO)C(=O)c2cc(NS(=O)(=O)c3ccccc3)ccc2O1 | inactive |
| C[C@H](CO)N1C[C@H](C)[C@H](CN(C)Cc2ccc(Cl)c(Cl)c2)Oc2ccc(NC(=O)Cc3cn(C)c4ccccc34)cc2C1=O | active |
| C[C@@H]1CCCCO[C@@H](CN(C)C(=O)Nc2ccc3c(c2)OCO3)[C@@H](C)CN([C@H](C)CO)C(=O)c2cc(NC(=O)CCCCCC(=O)Nc3ccccc3N)ccc2O1 | inactive |
| C[C@@H]1CCCCO[C@H](CN(C)Cc2ccccc2)[C@H](C)CN([C@H](C)CO)C(=O)c2cc(NC(=O)Nc3ccc(C(F)(F)F)cc3)ccc2O1 | active |
| C[C@@H]1CCCCO[C@H](CN(C)Cc2ccc(Cl)c(Cl)c2)[C@H](C)CN([C@@H](C)CO)C(=O)c2cc(NC(=O)CCC(F)(F)F)ccc2O1 | inactive |
| C[C@@H]1CN([C@H](C)CO)C(=O)c2cccc(NC(=O)Nc3ccc(F)cc3)c2O[C@@H]1CN(C)Cc1ccc(Cl)c(Cl)c1 | inactive |
| C[C@H](CO)N1C[C@H](C)[C@@H](CN(C)Cc2ccc(C(=O)Nc3ccccc3N)cc2)Oc2ccc(NC(=O)Nc3ccc(F)cc3)cc2CC1=O | inactive |
| C[C@H](CO)N1C[C@H](C)[C@@H](CN(C)S(=O)(=O)c2cn(C)cn2)Oc2c(NC(=O)C3CCOCC3)cccc2C1=O | inactive |
| CC(C)(C)CC(C)(C)c1cc(Cc2cc(C(C)(C)CC(C)(C)C)cc(-n3nc4ccccc4n3)c2O)c(O)c(-n2nc3ccccc3n2)c1 [listing 1 of 2 here] | inactive |
| O=C(C[C@H]1CC[C@@H]2[C@H](COC[C@@H](O)CN2S(=O)(=O)c2cccc(F)c2)O1)NCCCN1CCOCC1 | inactive |
| Clc1ccccc1C(c1ccccc1)(c1ccccc1)n1ccnc1 | active |
| C[C@H](CO)N1C[C@H](C)[C@@H](CN(C)C(=O)Nc2cccc3ccccc23)Oc2ccc(NC(=O)Nc3ccc4c(c3)OCO4)cc2C1=O | inactive |
| C[C@H](CO)N1C[C@H](C)[C@H](CN(C)C(=O)Nc2ccc(C(F)(F)F)cc2)Oc2ccc(NS(C)(=O)=O)cc2C1=O | inactive |
| C[C@@H]1CN([C@@H](C)CO)C(=O)Cc2cc(NS(=O)(=O)c3cn(C)cn3)ccc2O[C@H]1CN(C)C(=O)Nc1ccccc1 | inactive |
| C[C@H]1CCCCO[C@H](CN(C)C(=O)NC2CCCCC2)[C@@H](C)CN([C@@H](C)CO)C(=O)c2cc(NS(=O)(=O)c3cccs3)ccc2O1 | inactive |
| C[C@@H]1CCCCO[C@H](CN(C)C(=O)Nc2cccc3ccccc23)[C@H](C)CN([C@@H](C)CO)C(=O)c2cc(NS(=O)(=O)c3cn(C)cn3)ccc2O1 | inactive |

| SMILES | cytotoxicity call |
| --- | --- |
| C[C@@H]1CN([C@H](C)CO)C(=O)c2ccccc2-c2ccccc2CO[C@@H]1CN(C)Cc1ccc(Cl)c(Cl)c1 | inactive |
| Cc1noc(C)c1NC(=O)N(C)C[C@H]1Oc2c(NC(=O)NC(C)C)cccc2C(=O)N([C@H](C)CO)C[C@H]1C | inactive |
| C[C@H]1CN([C@@H](C)CO)C(=O)Cc2cc(NC(=O)Nc3ccc(C(F)(F)F)cc3)ccc2O[C@H]1CN(C)C(=O)Nc1ccc(C(F)(F)F)cc1 | active |
| C[C@H]1CN([C@@H](C)CO)C(=O)c2cc(NC(=O)Cc3cn(C)c4ccccc34)ccc2O[C@H]1CN(C)Cc1ccc(C(=O)Nc2ccccc2N)cc1 | inactive |
| C[C@@H]1CN([C@H](C)CO)C(=O)c2cccc(NC(=O)CCCCCC(=O)Nc3ccccc3N)c2O[C@H]1CN(C)CC1CCCCC1 | inactive |
| O=C(CCc1cn(CC(=O)N2CCC3(CC2)C(=O)NCN3c2ccccc2)nn1)NO | inactive |
| Cc1cc(C)c(-c2ccc(NC(=O)[C@H](Cc3ccc(C(=O)NCCS(=O)(=O)O)cc3)c3ccc(-c4ccc(C(C)(C)C)cc4)cc3)cc2)c(C)c1 | active |
| C[C@@H]1CCCCO[C@@H](CN(C)C(=O)C2CCCCC2)[C@H](C)CN([C@@H](C)CO)C(=O)c2cc(NS(=O)(=O)c3ccc(Cl)cc3)ccc2O1 | inactive |
| C[C@H]1CN([C@@H](C)CO)C(=O)c2cc(NC(=O)Nc3ccc(C(F)(F)F)cc3)ccc2O[C@@H]1CN(C)C(=O)NC1CCCCC1 | inactive |
| CC(C)(C)CC(C)(C)c1cc(Cc2cc(C(C)(C)CC(C)(C)C)cc(-n3nc4ccccc4n3)c2O)c(O)c(-n2nc3ccccc3n2)c1 [listing 2 of 2 here] | inactive |
| C[C@@H]1CN([C@H](C)CO)C(=O)c2cccc(NC(=O)c3ccc(-c4nccs4)cc3)c2O[C@H]1CN(C)Cc1ccc(Oc2ccccc2)cc1 | inactive |
| C[C@@H]1CN([C@@H](C)CO)C(=O)c2cccc(NS(=O)(=O)c3cccs3)c2O[C@H]1CN(C)C(=O)Nc1cccc2ccccc12 | inactive |
| Cc1noc(C)c1NC(=O)N(C)C[C@H]1Oc2ccc(NC(=O)CCCN(C)C)cc2C(=O)N([C@@H](C)CO)C[C@@H]1C | inactive |
| C[C@H]1CCCCO[C@H](CN(C)C(=O)C2CCCCC2)[C@@H](C)CN([C@@H](C)CO)C(=O)c2cc(NS(=O)(=O)c3cccs3)ccc2O1 | inactive |
| C[C@@H]1CN([C@H](C)CO)C(=O)Cc2cc(NC(=O)Nc3ccc(C(F)(F)F)cc3)ccc2O[C@H]1CN(C)CC1CCCCC1 | active |
| C[C@H](CO)N1C[C@H](C)[C@@H](CN(C)C(=O)Nc2ccc(F)cc2)Oc2ccc(NC(=O)C3CC3)cc2CC1=O | inactive |
| C=CC(C)(C)c1[nH]c2ccccc2c1C1=C(O)C(=O)C(c2c[nH]c3c(CC=C(C)C)cccc23)=C(O)C1=O | active |
| C[C@@H]1CCCCO[C@@H](CN(C)Cc2ccccc2)[C@@H](C)CN([C@H](C)CO)C(=O)c2cc(NC(=O)Nc3cccc4ccccc34)ccc2O1 | inactive |
| C[C@H](CO)N1C[C@H](C)[C@@H](CN(C)Cc2ccc(Cl)c(Cl)c2)Oc2ccc(NC(=O)NC3CCCCC3)cc2CC1=O | inactive |
| Cc1cc(O)n(C[C@H]2CCCO2)c(=O)c1C#N | inactive |
| Cn1c2c(c(=S)[nH]c1=O)CCC2 | inactive |
| C[C@H](O)c1nc(=O)c2ccccc2[nH]1 | inactive |
| C[C@H](CO)N1C[C@H](C)[C@H](CN(C)Cc2ccc(-c3ccccc3)cc2)Oc2ccc(NC(=O)Nc3ccc(C(F)(F)F)cc3)cc2C1=O | active |
